According to the supplement of paper PMC6897291:

Test system: RIVA
Test: growth inhibition by drug plus 177Lu-lilotomab satetraxetan (1 - RLU/untreated control) (fraction); higher = stronger inhibition
Details: 177Lu-lilotomab satetraxetan 0.5 ug/ml
Description: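 RIVA (RI-1) ABC-DLBCL cells were pretreated or not for 18 h with 0.5 ug/ml 177Lu-lilotomab satetraxetan (600 MBq/mg), washed and seeded (3000 cells/well) on 384-well plates pre-printed with the Selleck Cambridge Cancer Compound library. Viability was read by RealTime-Glo luminescence on days 3-6 after seeding. Effect = 1 - RLU/mean RLU of the 48 untreated no-drug control wells per plate; Bliss score = (M-E)/(1-Fa).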

Compound: Cn1cc(C2=C(c3cn(C4CCN(Cc5ccccn5)CC4)c4ccccc34)C(=O)NC2=O)c2ccccc21
- growth inhibition by drug plus 177Lu-lilotomab satetraxetan (10 nM, time (day): 3): 0.515
- growth inhibition by drug plus 177Lu-lilotomab satetraxetan (10 nM, time (day): 4): 0.546
- growth inhibition by drug plus 177Lu-lilotomab satetraxetan (10 nM, time (day): 5): 0.557
- growth inhibition by drug plus 177Lu-lilotomab satetraxetan (10 nM, time (day): 6): 0.564
- growth inhibition by drug plus 177Lu-lilotomab satetraxetan (100 nM, time (day): 3): 0.356
- growth inhibition by drug plus 177Lu-lilotomab satetraxetan (100 nM, time (day): 4): 0.435
- growth inhibition by drug plus 177Lu-lilotomab satetraxetan (100 nM, time (day): 5): 0.443
- growth inhibition by drug plus 177Lu-lilotomab satetraxetan (100 nM, time (day): 6): 0.436

Compound: CC(O)(CS(=O)(=O)c1ccc(F)cc1)C(=O)Nc1ccc(C#N)c(C(F)(F)F)c1 (stereo not given) [Bicalutamide (Casodex)]
- growth inhibition by drug plus 177Lu-lilotomab satetraxetan (10 nM, time (day): 3): 0.401
- growth inhibition by drug plus 177Lu-lilotomab satetraxetan (10 nM, time (day): 4): 0.506
- growth inhibition by drug plus 177Lu-lilotomab satetraxetan (10 nM, time (day): 5): 0.542
- growth inhibition by drug plus 177Lu-lilotomab satetraxetan (10 nM, time (day): 6): 0.556
- growth inhibition by drug plus 177Lu-lilotomab satetraxetan (100 nM, time (day): 3): 0.351
- growth inhibition by drug plus 177Lu-lilotomab satetraxetan (100 nM, time (day): 4): 0.443
- growth inhibition by drug plus 177Lu-lilotomab satetraxetan (100 nM, time (day): 5): 0.458
- growth inhibition by drug plus 177Lu-lilotomab satetraxetan (100 nM, time (day): 6): 0.432

Compound: CC(C)[C@]12O[C@H]1[C@@H]1O[C@]13[C@]1(O[C@H]1C[C@H]1C4=C(CC[C@@]13C)C(=O)OC4)[C@@H]2O [Triptolide]
- growth inhibition by drug plus 177Lu-lilotomab satetraxetan (10 nM, time (day): 3): 0.648
- growth inhibition by drug plus 177Lu-lilotomab satetraxetan (10 nM, time (day): 4): 0.885
- growth inhibition by drug plus 177Lu-lilotomab satetraxetan (10 nM, time (day): 5): 0.928
- growth inhibition by drug plus 177Lu-lilotomab satetraxetan (10 nM, time (day): 6): 0.948
- growth inhibition by drug plus 177Lu-lilotomab satetraxetan (100 nM, time (day): 3): 0.941
- growth inhibition by drug plus 177Lu-lilotomab satetraxetan (100 nM, time (day): 4): 0.967
- growth inhibition by drug plus 177Lu-lilotomab satetraxetan (100 nM, time (day): 5): 0.979
- growth inhibition by drug plus 177Lu-lilotomab satetraxetan (100 nM, time (day): 6): 0.984

Compound: Cc1ccccc1-n1c(Cn2cnc3c(N)ncnc32)nc2cccc(C)c2c1=O
- growth inhibition by drug plus 177Lu-lilotomab satetraxetan (10 nM, time (day): 3): 0.471
- growth inhibition by drug plus 177Lu-lilotomab satetraxetan (10 nM, time (day): 4): 0.529
- growth inhibition by drug plus 177Lu-lilotomab satetraxetan (10 nM, time (day): 5): 0.546
- growth inhibition by drug plus 177Lu-lilotomab satetraxetan (10 nM, time (day): 6): 0.556
- growth inhibition by drug plus 177Lu-lilotomab satetraxetan (100 nM, time (day): 3): 0.375
- growth inhibition by drug plus 177Lu-lilotomab satetraxetan (100 nM, time (day): 4): 0.45
- growth inhibition by drug plus 177Lu-lilotomab satetraxetan (100 nM, time (day): 5): 0.472
- growth inhibition by drug plus 177Lu-lilotomab satetraxetan (100 nM, time (day): 6): 0.479

Compound: CC(=O)Nc1ccc(OC[C@](C)(O)C(=O)Nc2ccc([N+](=O)[O-])c(C(F)(F)F)c2)cc1 [Andarine (GTX-007)]
- growth inhibition by drug plus 177Lu-lilotomab satetraxetan (10 nM, time (day): 3): 0.585
- growth inhibition by drug plus 177Lu-lilotomab satetraxetan (10 nM, time (day): 4): 0.603
- growth inhibition by drug plus 177Lu-lilotomab satetraxetan (10 nM, time (day): 5): 0.615
- growth inhibition by drug plus 177Lu-lilotomab satetraxetan (10 nM, time (day): 6): 0.608
- growth inhibition by drug plus 177Lu-lilotomab satetraxetan (100 nM, time (day): 3): 0.404
- growth inhibition by drug plus 177Lu-lilotomab satetraxetan (100 nM, time (day): 4): 0.5
- growth inhibition by drug plus 177Lu-lilotomab satetraxetan (100 nM, time (day): 5): 0.511
- growth inhibition by drug plus 177Lu-lilotomab satetraxetan (100 nM, time (day): 6): 0.533
